The panel holds about 83,000 compounds, 20% with a hit somewhere; the sample as a whole holds those more often.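 48-hour exposure, single concentration, 96-well plates; percent growth endpoint where 0 means no net growth. Active: below 10.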 Unmarked numbers belong to inactive results. Activity calls are given as the source filed them.
Tests used:
Assay in all cases: NCI-60 one-dose screen, 48 h (100 = growth as untreated, 0 = no growth, -100 = all killed)
Settings in all cases: 10 µM unless noted
[1] = system: NCI-H23 lung
[2] = system: NCI-H226 lung
[3] = system: NCI-H322M lung
[4] = system: HOP-62 NSCLC
[5] = system: NCI-H460 lung
[6] = system: HOP-92 NSCLC
[7] = system: NCI-H522 lung
[8] = system: A549/ATCC NSCLC
[9] = system: COLO 205 colon
[10] = system: DU-145 prostate
[11] = system: K-562 leukemia
[12] = system: MALME-3M melanoma
[13] = system: MDA-MB-231 breast
[14] = system: RXF 393 renal
[15] = system: SF-268 CNS
[16] = system: SF-295 CNS
[17] = system: SF-539 CNS
[18] = system: UACC-257 melanoma
[19] = system: M14 melanoma
[20] = system: 786-0 renal

| Structure (SMILES) | growth [1] | growth [2] | growth [3] | growth [4] | growth [5] | growth [6] | growth [7] | growth [8] | growth [9] | growth [10] | growth [11] | growth [12] | growth [13] | growth [14] | growth [15] | growth [16] | growth [17] | growth [18] | growth [19] | growth [20] |
| --- | --- | --- | --- | --- | --- | --- | --- | --- | --- | --- | --- | --- | --- | --- | --- | --- | --- | --- | --- | --- |
| CN1CCN(Cc2ccc(NC(=O)c3[nH]ncc3Nc3ncnc4[nH]ccc34)cc2)CC1 | -12.2% (active) | -21.3% (active) | 3.32% (active) | 14.1% | 2.62% (active) | -7.91% (active) | 1.39% (active) | 11.4% | -51% (active) | 3.78% (active) | 5.62% (active) | -23.3% (active) | 0.311% (active) | -70.2% (active) | -6.72% (active) | 9.36% (active) | -65% (active) | 15.7% | 0.163% (active) | – |
| CSc1nc(NCCCNc2ccnc3cc(Cl)ccc23)cc(-c2ccccc2)n1 | 67.6% | 84.4% | 85.5% | 81.3% | 70% | 33.5% | 73.5% | 74.3% | -76% (active) | 81.3% | – | 56.9% | 45.4% | 60.9% | 67.9% | 56.9% | – | 68.1% | -42.5% (active) | 72.9% |
| CCCCCCCCCc1cc(CN2CCCCC2)c(O)c(CN2CCCCC2)c1 | 39.4% | 75.9% | 88.4% | 78.4% | 49.1% | 12.7% | 49.2% | 61.9% | 64.3% | 66.4% | 31.8% | 75.1% | 30.9% | 78.3% | 71.7% | 64.6% | 60.9% | 58.8% | 68.3% | – |
| CN1CCN(Cc2ccc(NC(=O)c3[nH]ncc3Nc3ncnc4c3CCC4)cc2)CC1 | 5.19% (active) | 9.05% (active) | 16.5% | 22.6% | 6.72% (active) | -33% (active) | 13.7% | 17.2% | -37.5% (active) | 5.56% (active) | 6.23% (active) | 4.81% (active) | -11.8% (active) | -49.7% (active) | 4.07% (active) | 31.2% | -37.8% (active) | 37.7% | 21.7% | – |
| COc1cc(C2CC(=O)c3c(C)nn(-c4nc5ccccc5[nH]4)c3C2)cc(OC)c1OC (stereo not drawn) | 86% | 65.9% | – | 32.3% | 73.7% | -3.61% (active) | 31.6% | 59.5% | 126% | 85% | 71.7% | 75.1% | 29.5% | 30.3% | 7.82% (active) | 64.7% | – | 98.7% | 102% | 23.8% |
| CC(C)CC(CC1=CCC2CC1C2(C)C)C1=C(O)C(C)(C)C(=O)C(C)(C)C1=O (stereo not drawn) | 5.33% (active) | 13.7% | – | -4.19% (active) | 4.62% (active) | -27.4% (active) | 3.54% (active) | 0.788% (active) | -65.7% (active) | 33.6% | – | 13.9% | -6.26% (active) | 7.5% (active) | 21.4% | -24.3% (active) | 17% | -23.2% (active) | 20.3% | 6.76% (active) |
| COc1cccc(-c2nc3sccn3c2-c2ccnc(NCCCNS(=O)(=O)c3ccccc3)c2)c1 | 29.1% | 32.6% | – | 62.2% | 38.3% | 42% | 27.9% | 29% | 37.7% | 42.2% | 13.9% | 50.8% | 58.8% | 63.7% | 49.9% | 28.6% | 73.1% | 50.9% | 38% | 59.5% |
| Oc1ccc2c(=S)cc(-c3ccc(Br)cc3)oc2c1O | -13.7% (active) | 90.5% | – | 28.7% | 3.24% (active) | -18.9% (active) | -27% (active) | 3.47% (active) | 103% | 25.5% | 20.7% | 38.3% | 3.73% (active) | 33.4% | 9.4% (active) | 100% | – | 67.5% | 12.3% | 28.1% |
| O=C1/C(=C/c2ccc(F)cc2)CN(C(=O)CCN2CCC(=NO)CC2)C/C1=C\c1ccc(F)cc1 | -26.5% (active) | 72.8% | – | -37.7% (active) | -26.9% (active) | -5.42% (active) | -72.6% (active) | 28.4% | -81.9% (active) | -28% (active) | 5.22% (active) | -22.4% (active) | -55.6% (active) | -81% (active) | -23% (active) | -28.9% (active) | -63% (active) | -19.1% (active) | -10.6% (active) | -44.7% (active) |
| CCOC(=O)C(CC)n1c(=O)c2cc(OC)c(OC)cc2c2cnc3[nH]ccc3c21 (stereo not drawn) | 66% | 49.4% | – | 73.8% | 72.4% | 42.5% | 79.3% | 76.1% | 86% | 78.5% | – | 98.9% | 70.5% | 34.5% | 67.4% | 65% | 66.3% | 97.5% | 88.5% | 80.9% |
| COc1cc(OC)c(/C=C/c2cc[n+](C)c3ccccc23)c(OC)c1 | 17.3% | 23.1% | – | 17.1% | 4.59% (active) | -10.8% (active) | -35.3% (active) | 8.24% (active) | -83.9% (active) | 18.5% | 7.21% (active) | 5.28% (active) | 22.5% | – | 15.7% | -48.8% (active) | 12% | -24.7% (active) | 36.2% | 26.1% |
| COc1c(Cl)cc(Cl)cc1Cl | 108% | 110% | – | 97.5% | 97.8% | 116% | 103% | 116% | 116% | 111% | 96.2% | 143% | 92.2% | 121% | 107% | 103% | 111% | 122% | 116% | 112% |
| COc1cnc2c(c1)C(=O)c1c-2n(CCCN2CCCC2)c(=O)c2cc([N+](=O)[O-])ccc12 | -7.75% (active) | -79.4% (active) | – | -16.8% (active) | -60.1% (active) | 16.4% | -31% (active) | -44.8% (active) | 2.24% (active) | 3.15% (active) | -12.1% (active) | -20.2% (active) | -49.1% (active) | -88.7% (active) | 17.1% | -6.13% (active) | – | -8.07% (active) | 0.878% (active) | -90.9% (active) |
| O=C(O)c1cccc2c1-c1ccccc1C2=O | 98.4% | 91.6% | – | 95.3% | 105% | 80.8% | 88.2% | 101% | 99.8% | 114% | 119% | 85.8% | 96% | 90.4% | 105% | 96.6% | 97.9% | – | 94.5% | 102% |
| CN(C)CC(=O)Nc1ccc(Cn2nnc3c2C(=O)c2nnn(Cc4ccc(NC(=O)CN(C)C)cc4)c2C3=O)cc1 | -31.7% (active) | -56.2% (active) | – | -67.4% (active) | -3.43% (active) | -53.8% (active) | -67% (active) | -59.8% (active) | -80.4% (active) | -96.2% (active) | – | -81.2% (active) | -14.2% (active) | -77.4% (active) | -49.1% (active) | -87.4% (active) | – | -71.1% (active) | -89.4% (active) | -76.4% (active) |
| CCN(CC)CCCNc1cc(OC)cc2nc3cc(Cl)ccc3nc12 | -46.7% (active) | -20.8% (active) | – | -47.3% (active) | -16.2% (active) | -9.1% (active) | -63.2% (active) | -52.4% (active) | -99.3% (active) | 0.94% (active) | -56.5% (active) | -84.7% (active) | -25.9% (active) | -10.9% (active) | -35.5% (active) | 18.1% | -77.6% (active) | -79.7% (active) | -94.2% (active) | 2.95% (active) |
| COCCOC(=O)C1=C(C)NC(=S)NC1c1ccc2c(c1)OCO2 (stereo not drawn) | 96.2% | 90.2% | – | 98% | 112% | 108% | 94.3% | 101% | 117% | 108% | 91.8% | 108% | 105% | 101% | 97.4% | 105% | 99.2% | 90.2% | 104% | 107% |
